Giardia FBPA inh: blocks Giardia fructose-bisphosphate aldolase activity; purified Giardia FBPA; Potency, µM (doses to about 59.6 µM), inactives show top-dose activity, negative = inhibition, actives largely listed as inhibitors; A8B2U2; 290,000 tested, 0.71% active; also: % is scaled to controls: 0 for no effect and ±100 for the full control effect; nearly all actives have a fitted effect of over 55% in size
Target sequence (A8B2U2 whole entry, looked up): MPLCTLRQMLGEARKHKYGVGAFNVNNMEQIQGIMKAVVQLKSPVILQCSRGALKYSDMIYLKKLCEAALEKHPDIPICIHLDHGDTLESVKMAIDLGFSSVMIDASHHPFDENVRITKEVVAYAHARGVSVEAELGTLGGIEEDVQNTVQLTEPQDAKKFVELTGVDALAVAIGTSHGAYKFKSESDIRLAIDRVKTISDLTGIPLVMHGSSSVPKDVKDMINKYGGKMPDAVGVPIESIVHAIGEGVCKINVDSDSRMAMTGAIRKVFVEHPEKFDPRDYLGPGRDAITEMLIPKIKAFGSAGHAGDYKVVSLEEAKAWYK
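40 nM FBPA preincubated 10 min at RT with compound (up to 57.5 uM final), then substrate plus GAPDH/TPI/NAD/arsenate coupling and diaphorase/resazurin added. Fluorescence read after 20 min at RT, 525/598 nm.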
LmPK inhibitor: inhibitors of Leishmania mexicana pyruvate kinase | purified LmPK, Kinase-Glo ATP luminescence, 1 h | 290,000 tested, 0.37% active | Potency, µM (titrated, usually from 57.5 µM), for the others: top-dose activity change, negative = inhibition, actives largely listed as inhibitors; also: % is scaled to controls: 0 for no effect and ±100 for the full control effect
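qHTS format; LmPK 0.1 nM; substrates PEP 0.5 mM and ADP 0.1 mM. One-hour room-temperature incubation, then coupled luciferase luminescence; 0.5 nM enzyme wells mark activation.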
RE007 growth inh: less growth of the S. pombe RE007 Vpr strain; S. pombe RE007 Vpr strain, BacTiter-Glo ATP luminescence, 24 h; Potency, µM (titrated, usually from 92.2 µM), inactives show at the highest dose activity change, negative = less growth, actives largely listed as inhibitors; 360,000 tested, 0.21% active; active = well fitted falling curve with a large enough effect; inconclusive = small, poorly fitted or top-dose-only effect; inactive = no such curve, though single readings can be large or run the other way; also: % is scaled to controls: 0 for no effect and ±100 for the full control effect; nearly all actives have a fitted effect of over 50% in size
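Fission yeast RE007 carrying one integrated HIV-1 vpr copy, seeded at OD 0.01 in PMG+AL medium with 23 nL pinned compound. Grown 24 h at 30 degrees; viability read by BacTiter-Glo luminescence after 5 min.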
Sm TGR block: inhibitors of Schistosoma mansoni thioredoxin glutathione reductase | purified TGR, DTNB reduction, TNB absorbance 405 nm | Potency, µM (series often up to 114 µM), for inactives: top-dose activity change, negative = inhibition, actives largely listed as inhibitors | 360,000 tested, 3% active | AID 485364; also: % is scaled to controls: 0 for no effect and ±100 for the full control effect; nearly all actives have a fitted effect of over 60% in size
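Kinetic colorimetric format: TGR-catalysed, NADPH-driven DTNB reduction monitored via TNB absorbance. Enzyme dispensed at 20 nM; compound exposure 15 min at room temperature before reaction start.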
TbPYK inhibitor: T. brucei pyruvate kinase inhibition | Q57TT1 | TbPYK enzyme, Kinase-Glo Plus ATP luminescence, 45 min | Potency, µM (highest dose often 76.8 µM), for the others: top-dose activity, negative = inhibition, hits mostly inhibitors | 410,000 tested, 0.12% active | AID 624173; also: % is scaled to controls: 0 for no effect and ±100 for the full control effect; nearly all actives have a fitted effect of over 50% in size
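Readout: single end-point luminescence (Kinase-Glo Plus, 10 min). Reaction conditions were TbPYK/substrate plus 130 uM ADP, 45 min at RT, pH 7.2 TEA buffer. No-enzyme wells served as controls, and data were normalized before concentration-response fitting.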
NS1 inh: blocks influenza NS1 protein function; Potency, µM (top dose mostly 46.1 µM), without a hit: top-dose activity, positive = more growth; 270,000 tested, 0.4% active; AID 2326; calls by dose curve; also: actives are rising curves; nearly all actives have a fitted effect of over 50% in size
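In this qHTS, NS1 from influenza A is expressed in budding yeast, where it slows growth. Cells are switched from glucose to 2% galactose medium (pH 6.0, -URA), treated with compound, and growth recovery is read at OD600.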
* marks the source's active call; other numbers are inactive results. Hits are enriched below; roughly 3.5% of the tested compounds scored in any of these assays. Unless noted, calls follow the shape of the dose curve; as a rule, active = well fitted curve in the direction sought with a large enough effect; inconclusive = small, poorly fitted or top-dose-only effect, or another doubt; inactive = no such curve, though single readings can be large; an effect the other way counts as inactive or inconclusive. Potency is read from the fitted curve at half-maximal effect.

Results for Cc1cccc(CS(=O)(=O)c2ncc(Cl)c(C(=O)Nc3nc4ccc(F)cc4s3)n2)c1 ?
Sm TGR block: -28.1%; TbPYK inhibitor: 1.2%

What do the screens show for `CN(C)C1CCN(Cc2cc(COCc3ccccc3)c3cccnc3c2O)C1` (stereo not given)?
Sm TGR block: 14.1µM*; TbPYK inhibitor: 1.0%

How did O=C(O)CCc1ccc(-c2cccs2)n1NC(=O)c1ccccc1Br do in these assays?
Giardia FBPA inh: 10.1%; LmPK inhibitor: 3.1%; RE007 growth inh: -3.7%; Sm TGR block: inconclusive; TbPYK inhibitor: -13.8%; NS1 inh: 9.1%

How did CCCc1nc2sc3c(c2c(=O)n1NC(=O)c1ccco1)CC(C)(C)OC3 do in these assays?
Giardia FBPA inh: 7.0%; LmPK inhibitor: 0.7%; RE007 growth inh: -1.6%; Sm TGR block: 11.2µM*; TbPYK inhibitor: 4.4%; NS1 inh: -1.0%

Results for Cc1cc(Nc2cccc(Br)c2)n2c(nc3ccccc32)c1C#N ?
Sm TGR block: -0.4%; TbPYK inhibitor: 9.9%

What do the screens show for `O=c1[nH]c2ccc(NCc3ccccc3OCc3ccc(Cl)cc3)cc2[nH]1`?
Giardia FBPA inh: -1.2%; LmPK inhibitor: -0.8%; RE007 growth inh: -8.1%; Sm TGR block: inconclusive; TbPYK inhibitor: -6.6%; NS1 inh: 21.4%

What do the screens show for `Cc1ccccc1-c1nc(CS(=O)CC(=O)NC2CC2)c(C)o1` (stereo not given)?
LmPK inhibitor: 2.1%; RE007 growth inh: -23.8%; Sm TGR block: inconclusive; TbPYK inhibitor: 0.4%; NS1 inh: 4.5%

Results for Cc1nc2sc(C(c3ccco3)N3CCC(C)CC3)c(O)n2n1 (stereo not given) ?
Giardia FBPA inh: -25.6%; LmPK inhibitor: -3.6%; RE007 growth inh: -6.8%; Sm TGR block: 44.7µM*; TbPYK inhibitor: -16.4%; NS1 inh: -110.9%

How did COC(=O)c1ccccc1NC(=O)CCCn1c(C)c2cnn(-c3ccccc3)c(=O)c2c1C do in these assays?
Sm TGR block: 2.1%; TbPYK inhibitor: -6.1%

What do the screens show for `Cc1c(C#N)c(N)nc(Cl)c1C#N`?
Giardia FBPA inh: 1.6%; LmPK inhibitor: 2.4%; RE007 growth inh: 0.5%; Sm TGR block: 35.5µM*; TbPYK inhibitor: 2.5%

Results for COCCn1nnnc1CN(CCCN1CCOCC1)Cc1cc2c(C)ccc(C)c2[nH]c1=O ?
Giardia FBPA inh: -1.0%; LmPK inhibitor: 0.8%; RE007 growth inh: -10.1%; Sm TGR block: 12.6µM*; TbPYK inhibitor: -2.3%; NS1 inh: 1.1%

Results for O=C(NC1CC(=O)N(c2cccc(F)c2)C1)c1cc2ccccc2o1 (stereo not given) ?
Sm TGR block: 10.5%; TbPYK inhibitor: -11.9%

What do the screens show for `Cn1cc(C(=O)N/N=C/C2=C(N3CCOCC3)C(=C/c3ccc([N+](=O)[O-])cc3)/CC2)ccc1=O`?
RE007 growth inh: -10.6%; TbPYK inhibitor: 3.0%

How did N#CCCN(C(=O)COC(=O)CCC(=O)c1ccc(F)cc1)c1ccccc1 do in these assays?
RE007 growth inh: 22.8%; Sm TGR block: 39.8µM*; TbPYK inhibitor: 0.0%

What do the screens show for `CCn1c(C)c(C2N3CC4(C)CN2CC(CC)(C3)C4=O)c2ccccc21` (stereo not given)?
Sm TGR block: 3.9%; TbPYK inhibitor: -18.3%

What do the screens show for `COc1ccc(CCNC(=O)CCCCn2c(=O)c3ccccc3n(Cc3ccc(F)cc3Cl)c2=O)cc1OC`?
Sm TGR block: -11.6%; TbPYK inhibitor: -2.0%

How did CCCS(=O)(=O)c1ncc(Cl)c(C(=O)N2CCN(c3ccc(OC)cc3)CC2)n1 do in these assays?
Sm TGR block: 11.2µM*; TbPYK inhibitor: 4.5%

What do the screens show for `CS[C@]12C(=O)C[C@]3(C)[C@@H](CC[C@@]3(O)C(=O)CO)[C@@H]1CCC1=CC(=O)CC[C@]12C`?
NS1 inh: -10.8%

Results for Nc1ccc2nc(-c3cc(Cl)c(N)c(Cl)c3)[nH]c2c1 ?
Giardia FBPA inh: -12.4%; LmPK inhibitor: 15.8µM*; RE007 growth inh: 1.0%; Sm TGR block: -0.8%; TbPYK inhibitor: -4.4%; NS1 inh: inconclusive

How did COc1ccc(-c2nn3c(=O)cc(CN4CCN(C(=O)c5ccc(C(C)(C)C)cc5)CC4)nc3s2)cc1 do in these assays?
Sm TGR block: -0.6%; TbPYK inhibitor: 0.5%

Results for CCOc1ccc(C(c2nnnn2C(C)(C)C)N2CCN(C(=O)c3ccco3)CC2)cc1 (stereo not given) ?
LmPK inhibitor: -8.8%; RE007 growth inh: 11.5%; Sm TGR block: -13.1%; TbPYK inhibitor: 1.4%; NS1 inh: -1.6%

What do the screens show for `Cc1ccc(OCC(=O)Sc2ccc(C)cc2)cc1`?
Giardia FBPA inh: 4.8%; LmPK inhibitor: -0.6%; RE007 growth inh: -18.2%; Sm TGR block: 17.8µM*; TbPYK inhibitor: 1.9%; NS1 inh: 4.0%

Results for COCCn1c(SCC(=O)c2c(C)[nH]c3ccccc23)nc2cc(C(=O)NC(C)C)ccc2c1=O ?
Sm TGR block: 35.5µM*; TbPYK inhibitor: -7.9%

Results for COc1ccc(/C(N)=N/OC(=O)C2CCCCC2)cc1OC ?
LmPK inhibitor: -4.6%; RE007 growth inh: -27.1%; Sm TGR block: -0.7%; TbPYK inhibitor: -1.9%; NS1 inh: -39.7%

What do the screens show for `C/C(=N\Nc1nc(C)c(C)s1)c1ccc([N+](=O)[O-])cc1`?
Giardia FBPA inh: -20.5%; LmPK inhibitor: -4.1%; RE007 growth inh: -19.7%; Sm TGR block: 22.4µM*; TbPYK inhibitor: -2.5%

Results for COc1ccc(C(=O)NC(=S)Nc2ccc(S(=O)(=O)Nc3cc(OC)ncn3)cc2)cc1 ?
Giardia FBPA inh: -19.4%; LmPK inhibitor: -1.8%; RE007 growth inh: 3.4%; Sm TGR block: 20µM*; TbPYK inhibitor: -1.0%; NS1 inh: 6.4%

How did O=C(NC1CC1)c1cc(-c2ccco2)nc2ccccc12 do in these assays?
Giardia FBPA inh: inconclusive; LmPK inhibitor: 6.6%; RE007 growth inh: 9.5%; Sm TGR block: 10µM*; TbPYK inhibitor: -16.5%; NS1 inh: 1.1%

What do the screens show for `CCOc1ccccc1NC(=O)Cn1c(=O)n(CCC(=O)NCc2ccc3c(c2)OCO3)c(=O)c2ccccc21`?
Sm TGR block: 17.7%; TbPYK inhibitor: 2.7%

Screening results: PubChem, National Center for Advancing Translational Sciences (NCATS)
